# Results: publication PMC5540273 (PLoS ONE, 2017)
# Test system: T1, JNK2
# T1 construct: gene MAPK9
# Details: concentration: 1 μM, replicates: in singlicate; n = 1
# 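Also: KINOMEscan kinase panel screen.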
row,Structure (SMILES),%Inh [%]
1,CCn1c(-c2ccoc2)nc2cnccc21 [SB-733887],0
2,Nc1nc(-c2ccccc2F)c(-c2ccnc3ccccc23)s1 [GW560459],87
3,COc1cc(Nc2ccnc3ccc(C(F)(F)F)cc23)cc(OC)c1OC [GW577382],48
4,COC(=O)c1c(-c2ccccc2)c2cc(Br)ccc2c(=O)n1Cc1ccc(S(C)(=O)=O)cc1,98.8
5,O=C(Nc1n[nH]c2nc(-c3ccccc3)c(Cl)cc12)C1CC1 [SB-734909],32
6,Nc1nc(N)c2nc(-c3ccccc3)[nH]c2n1 [SKF-12778],14
7,Cc1c(Cn2c(C)nn3c(=O)cc(N4CCO[C@H](C)C4)nc23)cccc1C(F)(F)F [GSK2373690],27
8,COc1cccc(C2=C(Nc3cccc(C(=O)O)c3)C(=O)NC2=O)c1 [SB-390770],24
9,CCCNC(=O)Nc1ccc(Oc2ncnc3ccn(C)c23)cc1,3
10,Cc1ccc(-c2ccc3c(ccc4sc5c(c43)NC[C@@H](C)N=C5N(C)C)n2)cn1,0
11,CN1C(=O)C(Nc2cc(Cl)c(O)c(Cl)c2)=C(c2ccc(Cl)cc2)C1=O [SB-404321],19
12,COc1cc(Nc2nccc(N3CCC(NC(=O)C4COc5ccccc5O4)C3)n2)cc(OC)c1OC (centres unmarked) [GSK1379761],22
13,COc1ccc(-c2coc3ccc(-c4nnc(SCc5cccc(C#N)c5)o4)cc23)cc1,17
14,COc1cc(Nc2nccc(N3CCC(NC(=O)C(C)c4ccc(Cl)cc4)C3)n2)cc(OC)c1OC (centres unmarked) [GSK1379757],6
15,COC(=O)c1c(-c2ccccc2)c2cc(Br)ccc2c(=O)n1Cc1ccc(NC(=O)CCC(=O)O)cc1,99.1
16,COc1cccc(-n2cnc3c(N)ncnc32)c1 [SKF-97416],27
17,O=C(NCc1cccs1)c1cc(C(=O)c2c(Cl)cccc2Cl)c[nH]1 [GW823670],0
18,C[C@@H]1CC[C@H](C(=O)NC2CCCCC2)CN1c1cc(-c2ccc3c(N)n[nH]c3c2)nc(N)n1 [GSK2291363],30
19,Cc1nnc(-c2ccc3ncn(-c4ccc(S(C)=O)cc4)c3c2)o1 (centres unmarked),0

row,Structure (SMILES),%Inh [%]
1,O=C1NC(=O)C(c2ccccc2)=C1Nc1cccc(O)c1 [SB-390534],13
2,COc1ccc(-c2cc3c(C)nc(N)nc3n([C@H]3CC[C@H](OCCO)CC3)c2=O)cn1,0
3,Cc1nnc(-c2ccc(C)c(-c3ccc(C(=O)O)cc3)c2)o1 [GW608005],0
4,Cc1cccc(-c2cc(-c3c[nH]nc3-c3ccccn3)ccn2)c1 [GW679395],66
5,Nc1ncnc2c1ncn2-c1ccc(Cl)cc1 [AH2635],0
6,Cl.NS(=O)(=O)c1cccc(Nc2cc(-c3ccc(F)cc3)n[nH]2)c1 [GW824645],1
7,Fc1cccc(CSc2nnc(-c3ccc4c(c3)CCO4)o2)c1,4
8,CCC(=O)c1c(-c2ccccc2)c2cc(Cl)ccc2c(=O)n1Cc1cc(S(C)(=O)=O)n(CC(N)=O)n1,99
9,FC(F)(F)c1ccc(-c2ncn(CCCN3CCOCC3)c2-c2ccncc2)cc1 [SB-217780],53
10,Cc1ccc(Oc2ccc(Nc3ncnc4cc[nH]c34)cc2C)cn1,44
11,Cc1cccc(-c2nc(Nc3ccc4c(cnn4C)c3)c3ccccc3n2)n1 [GW876731],60
12,O=C(NCCNc1ccnc(Nc2ccc(F)cc2)n1)Nc1ccc2c(c1)OCO2 [GSK1379882],10
13,Nc1ncnc2c1ncn2-c1cccc(F)c1 [SKF-97560],18
14,Cc1nc(N(C)[C@H]2CN(C(=O)CC#N)CC[C@H]2C)c2cc[nH]c2n1,0
15,CCC(=O)c1c(-c2ccccc2)c2cc(Cl)ccc2c(=O)n1Cc1ccc(C(=O)O)cc1,93.4
16,COc1cc2ncn(-c3cc(OCCCc4ccccc4)c(C(N)=O)s3)c2cc1OC [GSK205189],21
17,CCCC(=O)Nc1n[nH]c2ncc(-c3cccc4ccccc34)cc12 [SB-642057],21
18,CN(C)c1cc(-c2ccc3c(N)n[nH]c3c2)nc(N)n1 [GSK2219329],11

# Test system: T2, JNK3
# T2 construct: gene MAPK10
# Details: concentration: 1 μM, replicates: in singlicate; n = 1
row,Structure (SMILES),%Inh [%]
1,CCn1c(-c2ccoc2)nc2cnccc21 [SB-733887],0
2,Nc1nc(-c2ccccc2F)c(-c2ccnc3ccccc23)s1 [GW560459],87
3,COc1cc(Nc2ccnc3ccc(C(F)(F)F)cc23)cc(OC)c1OC [GW577382],29
4,COC(=O)c1c(-c2ccccc2)c2cc(Br)ccc2c(=O)n1Cc1ccc(S(C)(=O)=O)cc1,98.6
5,O=C(Nc1n[nH]c2nc(-c3ccccc3)c(Cl)cc12)C1CC1 [SB-734909],29
6,Nc1nc(N)c2nc(-c3ccccc3)[nH]c2n1 [SKF-12778],8
7,Cc1c(Cn2c(C)nn3c(=O)cc(N4CCO[C@H](C)C4)nc23)cccc1C(F)(F)F [GSK2373690],17
8,COc1cccc(C2=C(Nc3cccc(C(=O)O)c3)C(=O)NC2=O)c1 [SB-390770],17
9,CCCNC(=O)Nc1ccc(Oc2ncnc3ccn(C)c23)cc1,0
10,Cc1ccc(-c2ccc3c(ccc4sc5c(c43)NC[C@@H](C)N=C5N(C)C)n2)cn1,0
11,CN1C(=O)C(Nc2cc(Cl)c(O)c(Cl)c2)=C(c2ccc(Cl)cc2)C1=O [SB-404321],15
12,COc1cc(Nc2nccc(N3CCC(NC(=O)C4COc5ccccc5O4)C3)n2)cc(OC)c1OC (centres unmarked) [GSK1379761],7
13,COc1ccc(-c2coc3ccc(-c4nnc(SCc5cccc(C#N)c5)o4)cc23)cc1,14
14,COc1cc(Nc2nccc(N3CCC(NC(=O)C(C)c4ccc(Cl)cc4)C3)n2)cc(OC)c1OC (centres unmarked) [GSK1379757],0
15,COC(=O)c1c(-c2ccccc2)c2cc(Br)ccc2c(=O)n1Cc1ccc(NC(=O)CCC(=O)O)cc1,99.3
16,COc1cccc(-n2cnc3c(N)ncnc32)c1 [SKF-97416],8
17,O=C(NCc1cccs1)c1cc(C(=O)c2c(Cl)cccc2Cl)c[nH]1 [GW823670],0
18,C[C@@H]1CC[C@H](C(=O)NC2CCCCC2)CN1c1cc(-c2ccc3c(N)n[nH]c3c2)nc(N)n1 [GSK2291363],10
19,Cc1nnc(-c2ccc3ncn(-c4ccc(S(C)=O)cc4)c3c2)o1 (centres unmarked),0

row,Structure (SMILES),%Inh [%]
1,O=C1NC(=O)C(c2ccccc2)=C1Nc1cccc(O)c1 [SB-390534],4
2,COc1ccc(-c2cc3c(C)nc(N)nc3n([C@H]3CC[C@H](OCCO)CC3)c2=O)cn1,0
3,Cc1nnc(-c2ccc(C)c(-c3ccc(C(=O)O)cc3)c2)o1 [GW608005],0
4,Cc1cccc(-c2cc(-c3c[nH]nc3-c3ccccn3)ccn2)c1 [GW679395],73
5,Nc1ncnc2c1ncn2-c1ccc(Cl)cc1 [AH2635],0
6,Cl.NS(=O)(=O)c1cccc(Nc2cc(-c3ccc(F)cc3)n[nH]2)c1 [GW824645],0
7,Fc1cccc(CSc2nnc(-c3ccc4c(c3)CCO4)o2)c1,4
8,CCC(=O)c1c(-c2ccccc2)c2cc(Cl)ccc2c(=O)n1Cc1cc(S(C)(=O)=O)n(CC(N)=O)n1,99.2
9,FC(F)(F)c1ccc(-c2ncn(CCCN3CCOCC3)c2-c2ccncc2)cc1 [SB-217780],55
10,Cc1ccc(Oc2ccc(Nc3ncnc4cc[nH]c34)cc2C)cn1,57
11,Cc1cccc(-c2nc(Nc3ccc4c(cnn4C)c3)c3ccccc3n2)n1 [GW876731],28
12,O=C(NCCNc1ccnc(Nc2ccc(F)cc2)n1)Nc1ccc2c(c1)OCO2 [GSK1379882],3
13,Nc1ncnc2c1ncn2-c1cccc(F)c1 [SKF-97560],36
14,Cc1nc(N(C)[C@H]2CN(C(=O)CC#N)CC[C@H]2C)c2cc[nH]c2n1,0
15,CCC(=O)c1c(-c2ccccc2)c2cc(Cl)ccc2c(=O)n1Cc1ccc(C(=O)O)cc1,94.6
16,COc1cc2ncn(-c3cc(OCCCc4ccccc4)c(C(N)=O)s3)c2cc1OC [GSK205189],12
17,CCCC(=O)Nc1n[nH]c2ncc(-c3cccc4ccccc34)cc12 [SB-642057],0
18,CN(C)c1cc(-c2ccc3c(N)n[nH]c3c2)nc(N)n1 [GSK2219329],4
